Data as given in PubChem BioAssay.
Values without a mark were called inactive. For part of these data: Entries with a potency or affinity are not part of this list. Active and inactive are the calls of the source. Unless noted, the rule behind the calls is not given here.

How the values were obtained:
[1] = antimalarial activity against Dd2 strain (AID 2302;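 active = growth inhibition above 50% at the single 2 µM test dose, taken to imply half-maximal potency below 2 µM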;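 note: 0% = DMSO untreated growth and 100% = chloroquine plus artemisinin killed control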); conditions: P. falciparum Dd2 in RBCs, LDH growth readout, 72 h; at 2 µM; hits give high values
[2] = human hepatoma cell viability loss – ATP luminescence, cytotoxicity control for P. falciparum antimalarial project, primary screen (AID 2303;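 active = inhibition above 50%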;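 note: 0% = DMSO wells and 100% = digitonin-killed cells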); conditions: HepG2 viability, 24-48 h, at 10 µM, hits give high values
[3] = target: L-lactate dehydrogenase (Plasmodium falciparum (isolate CDC / Honduras)) (UniProt Q27743); assay: PfLDH activity inhibition – cell lysate, 3D7 strain, counter-screen for P. falciparum growth inhibition project (AID 2304);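 note: 0% = vehicle and 100% = reference inhibitor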; conditions: P. falciparum 3D7 crude extract, LDH APAD/NBT absorbance; at 2 µM; hits give high values
[4] = inhibition of 3D7 malaria parasite growth – strain 3D7 (AID 2306);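 note: 0% = DMSO wells and 100% = chloroquine plus artemisinin control wells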; conditions: P. falciparum 3D7 erythrocytic growth, LDH absorbance, 72 h; at 2 µM; hits give high values
[5] = target: Calcium-dependent protein kinase 1 (Plasmodium falciparum (isolate 3D7)) (UniProt P62344); assay: PfCDPK1 kinase inhibitors, biochemical, TCAMS library (AID 1159585; cut-off not given, nearly all actives have IC50 up to about 0.98 µM;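 note: inhibitors leave more ATP so luminescence rises with inhibition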); conditions: recombinant PfCDPK1, Kinase-Glo ATP depletion luminescence
[6] = target: Plasmodium falciparum protein kinase 6 (PK6, PF3D7_1337100) (UniProt Q8IDW1); assay: PfPK6 kinase inhibitors, biochemical, TCAMS library (AID 1159586); conditions: recombinant PfPK6, Kinase-Glo ATP depletion luminescence
[7] = target: Protein kinase 7 (PK7), Plasmodium falciparum 3D7 (PF3D7_0213400) (UniProt Q7YTF7); assay: inhibition of Plasmodium PK7 catalytic activity – biochemical, TCAMS antimalarial set, Kinase-Glo luminescence (AID 1159587); conditions: recombinant PfPK7, Kinase-Glo ATP depletion luminescence
[8] = target: Calcium-dependent protein kinase 4 (Plasmodium falciparum (isolate 3D7)) (UniProt Q8IBS5); assay: PfCDPK4 kinase inhibitors, biochemical, TCAMS library (AID 1159588; cut-off not given, nearly all actives have IC50 up to about 0.91 µM); conditions: recombinant PfCDPK4, Kinase-Glo ATP depletion luminescence
Sequence of Calcium-dependent protein kinase 4 (Plasmodium falciparum (isolate 3D7)) (Q8IBS5 whole entry, looked up): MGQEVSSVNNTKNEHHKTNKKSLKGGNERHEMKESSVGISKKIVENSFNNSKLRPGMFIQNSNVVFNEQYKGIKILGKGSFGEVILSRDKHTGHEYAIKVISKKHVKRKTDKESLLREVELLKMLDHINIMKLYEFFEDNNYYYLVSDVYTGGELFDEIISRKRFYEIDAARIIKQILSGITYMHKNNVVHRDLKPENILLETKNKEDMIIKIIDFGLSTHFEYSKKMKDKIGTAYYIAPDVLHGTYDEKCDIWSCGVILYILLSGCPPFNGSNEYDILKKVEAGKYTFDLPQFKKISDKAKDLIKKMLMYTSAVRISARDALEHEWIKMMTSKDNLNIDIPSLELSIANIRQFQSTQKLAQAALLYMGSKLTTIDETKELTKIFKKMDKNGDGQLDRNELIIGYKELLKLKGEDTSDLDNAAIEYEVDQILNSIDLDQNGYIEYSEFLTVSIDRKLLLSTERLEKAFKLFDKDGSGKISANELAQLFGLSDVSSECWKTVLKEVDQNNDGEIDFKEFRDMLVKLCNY

Sequence of L-lactate dehydrogenase (Plasmodium falciparum (isolate CDC / Honduras)) (Q27743 whole entry, looked up): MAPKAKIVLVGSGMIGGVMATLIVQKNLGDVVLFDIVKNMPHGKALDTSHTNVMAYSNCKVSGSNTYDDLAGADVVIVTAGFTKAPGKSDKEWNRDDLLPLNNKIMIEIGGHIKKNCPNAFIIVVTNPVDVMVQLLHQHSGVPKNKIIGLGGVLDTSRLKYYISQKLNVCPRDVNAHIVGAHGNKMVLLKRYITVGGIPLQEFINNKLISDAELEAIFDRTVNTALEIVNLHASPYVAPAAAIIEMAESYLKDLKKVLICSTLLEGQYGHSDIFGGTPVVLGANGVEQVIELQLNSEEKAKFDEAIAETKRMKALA
Sequence of Calcium-dependent protein kinase 1 (Plasmodium falciparum (isolate 3D7)) (P62344 whole entry, looked up): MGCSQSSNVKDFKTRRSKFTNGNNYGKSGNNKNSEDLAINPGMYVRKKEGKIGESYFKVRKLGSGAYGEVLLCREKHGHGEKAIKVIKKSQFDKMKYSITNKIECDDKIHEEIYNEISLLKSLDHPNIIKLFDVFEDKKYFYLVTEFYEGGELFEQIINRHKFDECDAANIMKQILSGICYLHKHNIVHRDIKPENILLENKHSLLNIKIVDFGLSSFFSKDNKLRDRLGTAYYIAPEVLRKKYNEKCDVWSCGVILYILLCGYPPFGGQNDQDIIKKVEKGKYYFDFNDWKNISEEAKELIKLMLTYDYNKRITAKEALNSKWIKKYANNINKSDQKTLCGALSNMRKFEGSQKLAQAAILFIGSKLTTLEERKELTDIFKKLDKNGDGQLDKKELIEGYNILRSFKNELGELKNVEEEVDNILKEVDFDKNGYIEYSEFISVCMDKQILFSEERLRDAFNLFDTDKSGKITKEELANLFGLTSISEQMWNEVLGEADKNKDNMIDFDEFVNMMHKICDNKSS
Sequence of Protein kinase 7 (PK7), Plasmodium falciparum 3D7 (PF3D7_0213400) (Q7YTF7 1-343): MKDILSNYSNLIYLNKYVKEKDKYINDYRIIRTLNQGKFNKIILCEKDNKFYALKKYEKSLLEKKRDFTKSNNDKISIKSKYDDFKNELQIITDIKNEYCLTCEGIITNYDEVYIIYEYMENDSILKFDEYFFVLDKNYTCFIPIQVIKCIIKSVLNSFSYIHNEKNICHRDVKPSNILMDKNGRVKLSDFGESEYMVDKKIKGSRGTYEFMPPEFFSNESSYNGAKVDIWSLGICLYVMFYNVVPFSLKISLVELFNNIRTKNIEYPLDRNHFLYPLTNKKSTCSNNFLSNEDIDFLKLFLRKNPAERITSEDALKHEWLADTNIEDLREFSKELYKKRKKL
Sequence of Plasmodium falciparum protein kinase 6 (PK6, PF3D7_1337100) (Q8IDW1 1-305): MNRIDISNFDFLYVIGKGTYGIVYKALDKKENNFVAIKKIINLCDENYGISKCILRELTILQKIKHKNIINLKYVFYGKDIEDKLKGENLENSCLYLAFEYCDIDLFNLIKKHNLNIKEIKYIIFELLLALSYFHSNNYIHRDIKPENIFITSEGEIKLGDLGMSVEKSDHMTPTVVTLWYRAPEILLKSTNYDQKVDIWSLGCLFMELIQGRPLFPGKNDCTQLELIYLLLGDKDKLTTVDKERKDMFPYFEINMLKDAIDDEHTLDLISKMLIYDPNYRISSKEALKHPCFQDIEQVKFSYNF

OC(CNCCCc1ccccc1)c1cc(OCc2ccccc2)cc(OCc2ccccc2)c1 (configuration not stated)
growth inhibition [1]: 85% (active)
inhibition [2]: 8%
inhibition [3]: 4%
growth inhibition [4]: 93% (active)
outcome [5]: inactive
outcome [6]: inactive
outcome [7]: inactive
outcome [8]: inactive

COc1ccc2c(NN=Cc3cccc(C)n3)ccnc2c1
growth inhibition [1]: 51% (active)
inhibition [2]: -12%
inhibition [3]: 3%
growth inhibition [4]: 96% (active)
outcome [5]: inactive
outcome [6]: inactive
outcome [7]: inactive
outcome [8]: inactive

OCC1CCN(Cc2cccc(-c3cccc(-c4nc5ccc(C(F)(F)F)cc5[nH]4)c3)c2)CC1
growth inhibition [1]: 101% (active)
inhibition [2]: 24%
inhibition [3]: -3%
growth inhibition [4]: 102% (active)
outcome [5]: inactive
outcome [6]: inactive
outcome [7]: inactive
outcome [8]: inactive

Clc1ccc(CNc2ccnc(NCc3ccc4c(c3)OCCCO4)n2)c(Cl)c1
growth inhibition [1]: 20%
inhibition [2]: 50% (active)
inhibition [3]: -2%
growth inhibition [4]: 94% (active)
outcome [5]: inactive
outcome [6]: inactive
outcome [7]: inactive
outcome [8]: inactive

COc1ccc(NC(=O)c2ccc3[nH]c(-c4ccc(Cl)cc4)cc3c2)cc1OCCN(C)C
growth inhibition [1]: 78% (active)
inhibition [2]: 32%
inhibition [3]: 2%
growth inhibition [4]: 100% (active)
outcome [5]: inactive
outcome [6]: inactive
outcome [7]: inactive
outcome [8]: inactive

COc1ccc(C(=O)C2CCN(CCCCNC(=O)c3ccc(NC(=O)c4ccc(Cl)cc4)cc3)CC2)c(OC)c1
growth inhibition [1]: 13%
inhibition [2]: 47%
inhibition [3]: 4%
growth inhibition [4]: 98% (active)
outcome [5]: inactive
outcome [6]: inactive
outcome [7]: inactive
outcome [8]: inactive

Cc1cc(C(=O)Nc2ccc3c(c2)CCN3C2CCN(Cc3ccc(F)cc3Cl)C2)no1 (configuration not stated)
growth inhibition [1]: 96% (active)
inhibition [2]: 7%
inhibition [3]: 1%
growth inhibition [4]: 95% (active)
outcome [5]: inactive
outcome [6]: inactive
outcome [7]: inactive
outcome [8]: inactive

Cc1ccc(Nc2nccc(NCC(O)c3cccc(F)c3)n2)cc1 (configuration not stated)
growth inhibition [1]: 26%
inhibition [2]: 24%
inhibition [3]: -7%
growth inhibition [4]: 95% (active)
outcome [5]: inactive
outcome [6]: inactive
outcome [7]: inactive
outcome [8]: inactive

O=C(Nc1ccc(-c2nc3ccccc3[nH]2)cc1)c1ccc(Cl)c([N+](=O)[O-])c1
growth inhibition [1]: 4%
inhibition [2]: 6%
inhibition [3]: 1%
growth inhibition [4]: 99% (active)
outcome [5]: inactive
outcome [6]: inactive
outcome [7]: inactive
outcome [8]: inactive

NCCNc1ccc([N+](=O)[O-])cc1C(=O)Nc1cccc(Cl)c1
growth inhibition [1]: 7%
inhibition [2]: 23%
inhibition [3]: 4%
growth inhibition [4]: 85% (active)
outcome [5]: inactive
outcome [6]: inactive
outcome [7]: inactive
outcome [8]: inactive

C[C@H](NC(=O)c1c(OC2CN(C(c3ccccc3)c3ccccc3)C2)c(-c2ccccc2)nc2ccccc12)C1CCCCC1
growth inhibition [1]: 74% (active)
inhibition [2]: 0%
inhibition [3]: 2%
growth inhibition [4]: 92% (active)
outcome [5]: inactive
outcome [6]: inactive
outcome [7]: inactive
outcome [8]: inactive

Cc1ccc(-n2c(=O)c3c(n4c(SC(C)C)nnc24)-c2ccccc2CC32CCCCC2)cc1
growth inhibition [1]: 88% (active)
inhibition [2]: 8%
inhibition [3]: 0%
growth inhibition [4]: 95% (active)
outcome [5]: inactive
outcome [6]: inactive
outcome [7]: inactive
outcome [8]: inactive

COc1ccc(CC(C)CON2C(N)=NC(N)=NC2(C)C)cc1 (configuration not stated)
growth inhibition [1]: 96% (active)
inhibition [2]: 59% (active)
inhibition [3]: -9%
growth inhibition [4]: 94% (active)
outcome [5]: inactive
outcome [6]: inactive
outcome [7]: inactive
outcome [8]: inactive

NC(N)=NN=CC(=O)Nc1ccc(Cl)c(Cl)c1
growth inhibition [1]: 0%
inhibition [2]: -14%
inhibition [3]: 0%
growth inhibition [4]: 97% (active)
outcome [5]: inactive
outcome [6]: inactive
outcome [7]: inactive
outcome [8]: inactive

C[C@H](Cc1ccc(C(=O)OC(c2ccccc2)c2ccccc2)cc1)NC[C@H](O)c1ccccc1
growth inhibition [1]: 98% (active)
inhibition [2]: 83% (active)
inhibition [3]: -3%
growth inhibition [4]: 100% (active)
outcome [5]: inactive
outcome [6]: inactive
outcome [7]: inactive
outcome [8]: inactive

O=C(n1c(-c2cc3ccccc3n2C(=O)C(F)(F)F)cc2ccccc21)C(F)(F)F
growth inhibition [1]: 80% (active)
inhibition [2]: 30%
inhibition [3]: 5%
growth inhibition [4]: 94% (active)
outcome [5]: inactive
outcome [6]: inactive
outcome [7]: inactive
outcome [8]: inactive

COc1ccc(CCNCCCCCCNCCc2ccc(OC)c(OC)c2Cl)c(Cl)c1OC
growth inhibition [1]: -2%
inhibition [2]: 19%
inhibition [3]: 1%
growth inhibition [4]: 96% (active)
outcome [5]: inactive
outcome [6]: inactive
outcome [7]: inactive
outcome [8]: inactive

Cc1cc(NC(=O)c2ccco2)ccc1OC1CCN(Cc2ccc(F)cc2)CC1
growth inhibition [1]: 93% (active)
inhibition [2]: 4%
inhibition [3]: -2%
growth inhibition [4]: 96% (active)
outcome [5]: inactive
outcome [6]: inactive
outcome [7]: inactive
outcome [8]: inactive

CC(=O)Nc1ccc2[nH]cc(C3CCN(CCC4CCN(C(=O)/C=C/c5ccc(Cl)c(Cl)c5)CC4)CC3)c2n1
growth inhibition [1]: 80% (active)
inhibition [2]: 16%
inhibition [3]: 1%
growth inhibition [4]: 101% (active)
outcome [5]: inactive
outcome [6]: inactive
outcome [7]: inactive
outcome [8]: inactive

CNc1ccc(CNCc2ccc(-c3ccc(-c4nc5c(C)cccc5[nH]4)cc3)cc2)cc1
growth inhibition [1]: 92% (active)
inhibition [2]: 35%
inhibition [3]: -8%
growth inhibition [4]: 100% (active)
outcome [5]: inactive
outcome [6]: inactive
outcome [7]: inactive
outcome [8]: inactive

CC(C)c1ccc(NC(=O)Nc2ccc(Cn3ncc(N4CCCNCC4)c(Cl)c3=O)cc2)cc1
growth inhibition [1]: 27%
inhibition [2]: 11%
inhibition [3]: 2%
growth inhibition [4]: 85% (active)
outcome [5]: inactive
outcome [6]: inactive
outcome [7]: inactive
outcome [8]: inactive

Fc1cccc(Cl)c1-c1nc(NCCC(c2ccccc2)c2ccccc2)no1
growth inhibition [1]: 87% (active)
inhibition [2]: 4%
inhibition [3]: -3%
growth inhibition [4]: 99% (active)
outcome [5]: inactive
outcome [6]: inactive
outcome [7]: inactive
outcome [8]: inactive

COc1ccccc1NC(=O)OC(COc1ccc(N)cc1)CN1CC=C(c2ccccc2)CC1 (configuration not stated)
growth inhibition [1]: 81% (active)
inhibition [2]: 16%
inhibition [3]: 3%
growth inhibition [4]: 90% (active)
outcome [5]: inactive
outcome [6]: inactive
outcome [7]: inactive
outcome [8]: inactive

CC(C)Cc1ccc(N2CCN(CCCCNC(=O)c3ccc(NC(=O)c4ccc(Cl)c(Cl)c4)cc3)CC2)cc1
growth inhibition [1]: 25%
inhibition [2]: 21%
inhibition [3]: 0%
growth inhibition [4]: 94% (active)
outcome [5]: inactive
outcome [6]: inactive
outcome [7]: inactive
outcome [8]: inactive

C[C@H](Cc1ccc(C[C@@H](C)NC[C@H](O)c2cccc(Cl)c2)cc1)NC[C@H](O)COc1ccccc1
growth inhibition [1]: 60% (active)
inhibition [2]: 99% (active)
inhibition [3]: -2%
growth inhibition [4]: 96% (active)
outcome [5]: inactive
outcome [6]: inactive
outcome [7]: inactive
outcome [8]: inactive

COc1ccc(N2C(=O)C3C(C2=O)C2(C)c4ccccc4C3(C)c3ccccc32)c([N+](=O)[O-])c1 (configuration not stated)
growth inhibition [1]: 54% (active)
inhibition [2]: 11%
inhibition [3]: 7%
growth inhibition [4]: 99% (active)
outcome [5]: inactive
outcome [6]: inactive
outcome [7]: inactive
outcome [8]: inactive

COCCNCC(O)Cn1c2ccc(Cl)cc2c2cc(Cl)ccc21 (configuration not stated)
growth inhibition [1]: 74% (active)
inhibition [2]: 15%
inhibition [3]: 0%
growth inhibition [4]: 95% (active)
outcome [5]: inactive
outcome [6]: inactive
outcome [7]: inactive
outcome [8]: inactive

O=C(NCCCc1ccccc1)c1ccc(O)c(-c2cc(Cl)cc(Cl)c2)c1
growth inhibition [1]: 98% (active)
inhibition [2]: -1%
inhibition [3]: -3%
growth inhibition [4]: 99% (active)
outcome [5]: inactive
outcome [6]: inactive
outcome [7]: inactive
outcome [8]: inactive

O=S(=O)(Nc1cc2c(cc1O)CCNCC2)c1ccc(-c2ccc(Cl)cc2)cc1
growth inhibition [1]: 0%
inhibition [2]: 10%
inhibition [3]: 3%
growth inhibition [4]: 99% (active)
outcome [5]: inactive
outcome [6]: inactive
outcome [7]: inactive
outcome [8]: inactive

FC(F)(F)c1ccc(-c2cncc(-c3ccc(C(F)(F)F)cc3)n2)cc1
growth inhibition [1]: 97% (active)
inhibition [2]: 9%
inhibition [3]: -7%
growth inhibition [4]: 98% (active)
outcome [5]: inactive
outcome [6]: inactive
outcome [7]: inactive
outcome [8]: inactive

CCC[C@@H]([C@@H](CC1CCC(C)CC1)C(=O)N[C@@H](CCCNc1ncccn1)C(=O)Nc1nccs1)N(O)C=O (some centres not stated)
growth inhibition [1]: 98% (active)
inhibition [2]: 10%
inhibition [3]: 5%
growth inhibition [4]: 98% (active)
outcome [5]: inactive
outcome [6]: inactive
outcome [7]: inactive
outcome [8]: inactive

COc1ccc2nccc([C@@H](O)CN3CCC(NC(=O)c4ccc5nc(-n6cccc6)sc5c4)CC3)c2c1
growth inhibition [1]: 40%
inhibition [2]: 26%
inhibition [3]: -2%
growth inhibition [4]: 90% (active)
outcome [5]: inactive
outcome [6]: inactive
outcome [7]: inactive
outcome [8]: inactive

CNC(=O)/C=C/c1cc(NC(=O)Nc2ccnc3c(Br)cccc23)ccc1OC
growth inhibition [1]: 68% (active)
inhibition [2]: 12%
inhibition [3]: 1%
growth inhibition [4]: 95% (active)
outcome [5]: inactive
outcome [6]: inactive
outcome [7]: inactive
outcome [8]: inactive

CS(=O)(=O)c1cccc(-c2cnc3[nH]cc(-c4ccc(C(=O)O)cc4)c3c2)c1
growth inhibition [1]: 100% (active)
inhibition [2]: 6%
inhibition [3]: -2%
growth inhibition [4]: 99% (active)
outcome [5]: inactive
outcome [6]: inactive
outcome [7]: inactive
outcome [8]: inactive

CN(C)c1ccc(-c2nc3ccc(N)cc3[nH]2)cc1
growth inhibition [1]: 97% (active)
inhibition [2]: 1%
inhibition [3]: -1%
growth inhibition [4]: 102% (active)
outcome [5]: inactive
outcome [6]: inactive
outcome [7]: inactive
outcome [8]: inactive

COc1ccc(C2C(C(=O)Nc3cc(Cl)c(OC)cc3OC)c3ccccc3C(=O)N2C)cc1 (configuration not stated)
growth inhibition [1]: 98% (active)
inhibition [2]: 14%
inhibition [3]: 4%
growth inhibition [4]: 101% (active)
outcome [5]: inactive
outcome [6]: inactive
outcome [7]: inactive
outcome [8]: inactive

CC(C)(C)c1ccc(Cn2c(=N)n(CC(=O)c3ccc(-c4ccccc4)cc3)c3ccccc32)cc1
growth inhibition [1]: 50% (active)
inhibition [2]: 63% (active)
inhibition [3]: -5%
growth inhibition [4]: 98% (active)
outcome [5]: inactive
outcome [6]: inactive
outcome [7]: inactive
outcome [8]: inactive

CCCCCCCCn1c2c(c(=N)c3c1CCC3)CCC2
growth inhibition [1]: 93% (active)
inhibition [2]: 47%
inhibition [3]: -5%
growth inhibition [4]: 99% (active)
outcome [5]: inactive
outcome [6]: inactive
outcome [7]: inactive
outcome [8]: inactive

Cn1nc2ccc3ccccc3c2nc1=N
growth inhibition [1]: 85% (active)
inhibition [2]: 100% (active)
inhibition [3]: -4%
growth inhibition [4]: 91% (active)
outcome [5]: inactive
outcome [6]: inactive
outcome [7]: inactive
outcome [8]: inactive
